Measurements published in PubChem BioAssay (NCI).
Compounds without any hit were thinned out: in the full panel of roughly 83,000, 20% have a hit.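 Cell lines were cultured in 96-well plates, exposed to a single compound concentration, and assessed for percent growth 48 hours later.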 A number with no mark means an inactive call. Calls of active or inactive are those of the source. The calls were made as follows: active = growth percent below 10; inactive = the rest.

Columns and labels:
Assay in all cases: NCI-60 one-dose screen, 48 h (100 = growth as untreated, 0 = no growth, -100 = all killed)
[1] = system: EKVX NSCLC; details: 10 µM
[2] = system: SN12C renal; details: 10 µM
[3] = system: UO-31 renal; details: 10 µM
[4] = system: TK-10 renal; details: 10 µM unless noted
[5] = system: ACHN renal; details: 10 µM
[6] = system: CAKI-1 renal; details: 10 µM
[7] = system: A498 renal; details: 10 µM
[8] = system: CCRF-CEM leukemia; details: 10 µM
[9] = system: MOLT-4 leukemia; details: 10 µM

Compound	growth [1]	growth [2]	growth [3]	growth [4]	growth [5]	growth [6]	growth [7]	growth [8]	growth [9]
COc1cc2c(cc1OC)[C@H](C(=O)O)[C@@H](c1ccc(OC(C)C)c(OC)c1)N(C)C2=O	92.7%	90.4%	97.6%	96.2%	96.2%	80%	137%	96.6%	94.3%
O=c1cc(-c2ccccc2)oc2c1ccc1ccccc12	80.1%	84.2%	58.9%	108%	77%	90.8%	73%	89.4%	75.6%
CCOC(=O)c1[nH]c(C)c(C(C)=O)c1C	100%	90.8%	79.3%	98.4%	97%	87.3%	91%	91.6%	59.1%
C1CNC(C2=NCCN2)=N1	103%	102%	90.2%	103%	109%	99.2%	108%	109%	96.4%
CN(C)c1ccc(CNC(C(=O)c2ccccc2)c2ccccc2)cc1 (stereo unspecified)	101%	115%	102%	112%	101%	102%	8.44% (active)	90.9%	94.9%
CC(=O)Nc1cccc(NC(C)=O)n1	104%	99.7%	99.4%	111%	105%	126%	100%	90.3%	111%
O=[N+]([O-])c1ccc(Cl)c(S(=O)(=O)O)c1	111%	103%	89.3%	136%	101%	106%	113%	81.3%	89.7%
O=c1cc(-c2ccccc2)[nH]c2c1CCCC2	43.3%	44.6%	50.8%	34.5%	40.5%	24.5%	19.2%	32.6%	41.1%
COC(=O)Nc1nc2ccc(C(=O)c3cccs3)cc2[nH]1	37.8%	29.6%	48.8%	61.6%	40.5%	19.8%	-1.63% (active)	6.93% (active)	-13.6% (active)
Cc1cc(N)ccc1-c1ccc(N)cc1C	106%	98.5%	77.1%	111%	99.1%	94.8%	97.1%	105%	103%
OC1CCCc2ccccc21 (stereo unspecified)	100%	99%	60.6%	86.4%	97.9%	121%	120%	94.8%	105%
Cc1ccncc1C(N)=O	106%	101%	97%	112%	95.3%	64.4%	82.7%	83.1%	95.2%
CCOC(=O)C1=C(C)NC(=O)NC1c1cccs1 (stereo unspecified)	109%	103%	87.7%	108%	113%	103%	125%	95.8%	82.7%
Cc1ccc(O)c(C(=O)c2ccccc2)c1	103%	100%	97.2%	111%	104%	104%	78.7%	55.8%	112%
CC(=O)c1ccc(C)c(N)c1	91.8%	96%	81.4%	98.5%	101%	92.9%	95.4%	94.3%	103%
CC1(c2ccccc2)NC(=O)NC1=O (stereo unspecified)	120%	96.9%	82.5%	98.8%	107%	104%	123%	102%	101%
COC1=CC(=O)c2nc(Cl)ccc2C1=O	74%	-69.5% (active)	23.5%	84.2%	42.6%	91.6%	108%	1.69% (active)	-27.4% (active)
N#Cc1c(N)sc(=S)c2c1CCCC2	107%	105%	91.6%	116%	103%	98.5%	113%	101%	95.4%
NC(C(=O)O)c1ccc([N+](=O)[O-])cc1 (stereo unspecified)	98%	91.6%	78.2%	156%	98.1%	99.5%	107%	98.5%	105%
CCN(CC)c1ccc2nc3ccc(=[N+](CC)CC)cc-3oc2c1	8.19% (active)	0.99% (active)	56%	-26.1% (active)	8.56% (active)	34.9%	74.4%	11.2%	-21.4% (active)
O=c1[nH]nc(SC2CCCCC2)c(=O)[nH]1	99.5%	102%	77.9%	95.3%	113%	95%	93.7%	106%	89%
CCC(=O)Oc1ccc(OC)cc1	104%	101%	80.9%	84.4%	101%	98.3%	101%	101%	92.5%
COc1cc(C(=O)N/N=C/c2cccc([N+](=O)[O-])c2)cc(OC)c1OC	83.8%	93.8%	73.7%	81.1%	79.9%	55.4%	26.3%	62.1%	70.7%
CC1(C)OC(=O)C(c2ccsc2)C(=O)O1	105%	107%	84.4%	91.8%	107%	100%	113%	106%	105%

Compound	growth [1]	growth [2]	growth [3]	growth [4]	growth [5]	growth [6]	growth [7]	growth [8]	growth [9]
CC(=O)c1c[nH]c2ccccc12	99.2%	99.2%	74.7%	108%	107%	80.1%	103%	102%	104%
Cc1cc(NC(=O)CSCC(=O)O)no1	93.8%	101%	–	86.6%	105%	90%	120%	107%	103%
CCc1nn(Cc2ccccc2)c2nc(C)c(CCc3ccccc3)c(Cl)c12	84.3%	86.1%	–	91.5%	98.4%	67.8%	99.1%	80.1%	96%
OCc1cccc2ccccc12	119%	108%	95.5%	100%	98.6%	110%	109%	–	97.5%
O=[N+]([O-])c1ccc(S(=O)(=O)NN=C2CCCCC2)cc1	104%	103%	67.8%	128%	100%	92.5%	123%	–	98.7%
CC(CC(=O)c1ccccc1)c1ccccc1 (stereo unspecified)	–	107%	95.4%	90.1%	115%	106%	88.8%	98.4%	103%
O=[N+]([O-])c1ccc(Sc2ccncn2)c([N+](=O)[O-])c1	105%	51.3%	51.1%	34.3%	37.2%	39.7%	127%	41.2%	66.1%
O=C(NCO)c1ccccc1	108%	105%	78.9%	144%	97.4%	98.5%	106%	–	95.4%
COc1ccc(C(C)C=O)cc1 (stereo unspecified)	126%	104%	93.7%	92.1%	103%	104%	121%	–	93%
Cc1c(C(=O)O)c(=O)n(-c2ccccc2)n1C	103%	105%	89.6%	123%	109%	98.3%	–	108%	113%
CCCCN(CCCC)CCCO	110%	107%	104%	85%	105%	106%	114%	–	113%
CNS(=O)(=O)c1ccc(Cl)c(Cl)c1	99%	92.7%	109%	89.4%	99.5%	–	104%	104%	84.9%
O=C(O)c1ccccc1NCc1ccco1	103%	99.8%	–	64.7%	115%	–	99.9%	98.6%	104%
CC1(C)Nc2cccc3c(N=Nc4ccc(N=Nc5ccccc5)c5ccccc45)ccc(c23)N1	78%	94.6%	54.2%	–	77.7%	88.1%	103%	107%	115%
COCCCC/C(=N\OCCN)c1ccc(C(F)(F)F)cc1	93.1%	94%	74.1%	98.9%	98.6%	83.5%	89.1%	101%	96.7%
c1ccc(CN2COc3c(ccc4c3OCN(Cc3ccccc3)C4)C2)cc1	–	11.1%	-17.5% (active)	30.5%	12.3%	7.65% (active)	51.6%	5.13% (active)	0.409% (active)
COc1ccc2c(c1)CCc1c-2n[nH]c1-c1[nH]nc2c1CCc1cc(OC)ccc1-2	59.8%	91.6%	–	109%	57.8%	53.2%	109%	41.8%	50.4%
CN(C)c1ccc2nc3ccc(=N)cc-3sc2c1	–	57.3%	57.3%	105%	53%	68.3%	55.8%	–	–
CCCCCCCCOC(=O)c1ccccn1	107%	96.4%	–	102%	103%	111%	104%	–	116%
NC(=S)NN=C1CCCC1	65.4%	94.5%	63.2%	105%	107%	102%	85.6%	42.7%	66.1%
COc1cc2nc3cc([N+](=O)[O-])ccc3c(Cl)c2cc1OC	83.3%	97.7%	84.1%	95.2%	91.9%	101%	7.26% (active)	–	107%
O=[N+]([O-])c1ccc(N=Nc2ccc(O)c3ccccc23)cc1	60%	35.3%	24%	76.1%	47.3%	–	71.8%	–	31.5%
CC(=O)OC(C(=O)O)c1ccccc1 (stereo unspecified)	111%	101%	126%	117%	106%	104%	–	86%	95.5%
COc1cccc(O)c1O	99.6%	74.5%	70.3%	91.2%	73.2%	–	–	63.8%	64.8%

Compound	growth [1]	growth [2]	growth [3]	growth [4]	growth [5]	growth [6]	growth [7]	growth [8]	growth [9]
CNc1nc(NC)c2cn[nH]c2n1	99.2%	100%	78.6%	–	108%	88.6%	112%	5.44% (active)	101%
CN(C)Cc1cc(C(C)(C)CC(C)(C)C)ccc1O	98.4%	–	76.2%	99.8%	82.4%	90.7%	116%	99.6%	86.4%
CCC(C)(C)C1CCC(O)CC1 (stereo unspecified)	94.9%	98.7%	–	98.7%	97.7%	115%	97.8%	93.5%	106%
CC(=O)OC(OC(C)=O)C1CCCO1 (stereo unspecified)	97.7%	96.8%	–	103%	98.7%	112%	106%	109%	123%
COc1cc(/C=N\Nc2ccccc2)ccc1OC(=O)c1ccccc1	66.1%	79.4%	21.5%	96.2%	45.2%	40.3%	–	37.4%	38.5%
CCS(=O)(=O)CCCl	89.6%	97.8%	–	96.5%	97.3%	101%	129%	63.6%	89.5%
Nc1ccc(NC(=O)c2cccc(N)c2)cc1	86.6%	99.5%	–	123%	97.8%	56.4%	90.6%	88.8%	–
COCCOC(=O)c1ccc(C(C)C)cc1	100%	103%	94.5%	–	107%	99.4%	92.8%	90.6%	88.2%
c1ccc(Cc2ccccc2)cc1	102%	95.1%	–	99%	107%	85.7%	102%	104%	-26.2% (active)
COc1ccc(C2OC(N)=C(O)C2=O)cc1OC (stereo unspecified)	94.3%	96.1%	–	104%	96.9%	92.7%	109%	98.2%	109%
Cc1cc(O)ccc1O	94.6%	95.3%	94.4%	123%	105%	–	103%	19.1%	65%
CC1C(=O)c2ccccc2CC1C(=O)O (stereo unspecified)	113%	112%	100%	–	98.5%	83.2%	142%	99.1%	97.3%
CS(=O)CC1=NC(=N)N=C1CS(C)=O (stereo unspecified)	98.7%	101%	–	101%	107%	92.9%	104%	108%	107%
COc1ncnc2c1cnn2C	100%	98.2%	–	108%	98.1%	105%	99.7%	97%	89.9%
CCCCCCCCCCCCCC(=O)Oc1ccc[nH]c1=O	83.4%	98.1%	–	84.2%	110%	84.5%	94.5%	75.5%	98.6%
CCCCOC(=O)c1ccc(C(C)C)cc1	91.7%	102%	91.7%	–	104%	96.7%	87%	112%	83.3%
O=C(NCCNC(=O)c1ccc(Cl)cc1Cl)c1ccc(Cl)cc1Cl	–	87.1%	90.9%	120%	110%	84.4%	104%	–	96.6%
COc1cc(/C=C/C(=O)c2ccccc2)cc(OC)c1OC	–	53.3%	49.7%	112%	51.1%	-23.3% (active)	–	–	28.8%
COc1ccc(C(=O)C(Br)C(Br)C(=O)O)cc1 (stereo unspecified)	–	98.6%	102%	–	101%	112%	101%	–	105%
CCCCCC(C)(CC(=O)O)CC(=O)O	–	110%	97.6%	111%	103%	116%	113%	107%	103%
O=C(OCC(O)C1OC(c2ccccc2)OC(COC(=O)c2ccccc2)C1O)c1ccccc1 (stereo unspecified)	–	99.6%	93.2%	99.6%	106%	85.3%	–	–	102%
Sc1ccc(Nc2c3ccccc3nc3ccccc23)cc1	–	95.6%	82.4%	104%	97%	92.2%	–	97.1%	94.1%
CNC(=O)c1ccccc1CC1(O)c2ccccc2Oc2ccccc21	–	80.9%	57.7%	58.9%	54.4%	44.8%	0.171% (active)	56.4%	38.1%
